Experimental data: PubChem BioAssay (Tox21)
Inconclusive results are not listed. Activity calls are given as the source filed them. Unless noted, calls follow the shape of the dose curve; as a rule, active = well fitted curve in the direction sought with a large enough effect in the repeat runs; inconclusive = weak or mixed curves; inactive = no such curve, though single readings can be large; an effect the other way counts as inactive or inconclusive.

Columns and labels:
[1] = qHTS assay to identify small molecule antagonists of the thyroid receptor (TR) signaling pathway - cell viability counter screen (AID 743064); also: nearly all actives have a fitted effect of over 50% in size
Summary of the method: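 GH3.TRE-Luc cells, 4 h pre-plating; cpd + T3 1 nM final; 37 °C 23.5 h; CellTiter-Fluor 30 min; fluorescence read.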

[2] = qHTS assay to identify small molecule antagonists of the thyroid receptor (TR) signaling pathway (AID 743065); also: series mostly up to about 70 µM; nearly all actives have a fitted effect of over 55% in size
Summary of the method: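 GH3.TRE-Luc rat pituitary cells (two TREs driving luciferase) were dosed with compound, then stimulated with 1 nM T3 (final) for 23.5 h at 37 C. ONE-Glo luminescence was the read-out, with CellTiter-Fluor fluorescence as the cytotoxicity counter-screen.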

[3] = tested on: thyroid hormone receptor (rat, GH3 cells); assay: qHTS assay to identify small molecule agonists of the thyroid receptor (TR) signaling pathway (AID 743066; calls by dose curve)
[4] = biological target: Estrogen receptor (Homo sapiens) (UniProt P03372); assay: qHTS assay to identify small molecule antagonists of the estrogen receptor alpha (ER-alpha) signaling pathway (AID 743069; active = well fitted curve in the direction sought with a large enough effect in the signal ratio in the repeat runs, not every such curve was filed as active; the % refers to the signal ratio)
Summary of the method: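 In this cell-based reporter format, GripTite HEK293 cells harbouring ER-alpha-UAS-bla were grown overnight with 2% charcoal-stripped FBS, dosed with DMSO-dissolved compounds, then challenged with 17beta-estradiol. After 18 hr at 37C, beta-lactamase activity was detected by FRET fluorescence.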

[5] = qHTS assay to identify small molecule antagonists of the estrogen receptor alpha (ER-alpha) signaling pathway - cell viability counter screen (AID 743074; calls by dose curve; also: nearly all actives have a fitted effect of over 45% in size)
[6] = biological target: Estrogen receptor (Homo sapiens) (UniProt P03372); assay: qHTS assay to identify small molecule agonists of the estrogen receptor alpha (ER-alpha) signaling pathway (AID 743075; calls by dose curve)
[7] = biological target: Estrogen receptor (Homo sapiens) (UniProt P03372); assay: qHTS assay to identify small molecule agonists of the estrogen receptor alpha (ER-alpha) signaling pathway using the BG1 cell line (AID 743079); also: nearly all actives have a fitted effect of over 20% in size
[8] = qHTS assay to identify small molecule antagonists of the estrogen receptor alpha (ER-alpha) signaling pathway using the BG1 cell line - cell viability counter screen (AID 743081);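 also: compound given together with 17beta-estradiol as the ER stimulus; series mostly up to about 70 µM; nearly all actives have a fitted effect of over 45% in size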
Aromatase (Homo sapiens) = Aromatase (Homo sapiens) (UniProt P11511); assay: qHTS assay to identify aromatase inhibitors (AID 743083); also: nearly all actives have a fitted effect of over 55% in size; also: potency is read from the fitted curve at half-maximal effect
[9] = qHTS assay to identify aromatase inhibitors - cell viability counter screen (AID 743084);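 also: cells stimulated with testosterone during compound exposure; nearly all actives have a fitted effect of over 55% in size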
[10] = biological target: Aryl hydrocarbon receptor (Homo sapiens) (UniProt P35869); assay: qHTS assay to identify small molecule that activate the aryl hydrocarbon receptor (AhR) signaling pathway (AID 743085);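 also: HG2L7.5c1 human HepG2 liver cells with stably integrated DRE-driven firefly reporter; series mostly up to about 70 µM; nearly all actives have a fitted effect of over 15% in size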
Summary of the method: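 Luminescence read-out: ONE-Glo reagent, 30 min at room temperature, in HG2L7.5c1 HepG2 reporter cells treated 24 h at 37C. Viability was measured beforehand by CellTiter-Fluor fluorescence after 30 min at 37C.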

[11] = qHTS assay to identify small molecule that activate the aryl hydrocarbon receptor (AhR) signaling pathway - cell viability counter screen (AID 743086);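 also: HepG2 liver cells carrying the AhR DRE luciferase reporter; series mostly up to about 70 µM; nearly all actives have a fitted effect of over 45% in size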
Summary of the method: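 HepG2-AhR-luc (HG2L7.5c1) cells, 4000/well, treated 24 h at 37 C with compound; viability measured as CellTiter-Fluor fluorescence after 30 min in the same wells as the luciferase read.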

[12] = biological target: Peroxisome proliferator-activated receptor gamma (Homo sapiens) (UniProt P37231); assay: qHTS assay to identify small molecule agonists of the peroxisome proliferator-activated receptor gamma (PPARg) signaling pathway (AID 743094; active = well fitted activation curve with a large enough effect in the signal ratio in the repeat runs, not every such curve was filed as active; the % refers to the signal ratio)
Summary of the method: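 Agonism was assessed in a beta-lactamase reporter system, HEK293H cells with a stably integrated UAS-bla construct under PPARg control; the 17 h treatment at 37C preceded a 1 h room-temperature FRET substrate read.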

[13] = qHTS assay to identify small molecule antagonists of the peroxisome proliferator-activated receptor gamma (PPARg) signaling pathway - cell viability counter screen (AID 743194); also: nearly all actives have a fitted effect of over 55% in size
Summary of the method: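 Cytotoxicity counter screen in PPARg-bla HEK293H cells, same wells as reporter assay. Compounds plus 50 nM rosiglitazone (final) for 17 h at 37 C, then viability read by CellTiter-Glo luminescence.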

[14] = qHTS assay for small molecule agonists of the antioxidant response element (ARE) signaling pathway - cell viability counter screen (AID 743203; calls by dose curve; also: nearly all actives have a fitted effect of over 55% in size)
Summary of the method: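 ATP content via CellTiter-Glo luminescence served as the viability measure. Cells: ARE-bla HepG2, 2,000 per well. Exposure: 16 hrs, 37C/5% CO2.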

[15] = qHTS assay for small molecule activators of the heat shock response signaling pathway - cell viability counter screen (AID 743209); also: nearly all actives have a fitted effect of over 50% in size
Summary of the method: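 Compounds dissolved in DMSO were added to overnight-plated HSE-bla HeLa cells and left 5 h at 37 C. Cell viability was quantified by luminescence using CellTiter-Glo.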

[16] = qHTS assay for small molecule activators of the heat shock response signaling pathway (AID 743210; active = well fitted activation curve with a large enough effect in the signal ratio in the repeat runs, with a control signal flat, not every such curve was filed as active; the % refers to the signal ratio;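 also: HeLa cells with beta-lactamase reporter driven by heat shock elements; series mostly up to about 63 µM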)
Summary of the method: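 Following overnight attachment, HSE-bla HeLa cells received test compounds for 5 h at 37 C; beta-lactamase activity was then detected via FRET substrate fluorescence.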

[17] = biological target: Peroxisome proliferator-activated receptor gamma (Homo sapiens) (UniProt P37231); assay: qHTS assay to identify small molecule antagonists of the peroxisome proliferator-activated receptor gamma (PPARg) signaling pathway (AID 743191; calls by dose curve; also: series mostly up to about 63 µM; nearly all actives have a fitted effect of over 30% in size)
Summary of the method: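 GeneBLAzer PPARg UAS-bla HEK293H cells, 5 h post-plating, exposed to compounds 17 h at 37C. LiveBLAzer B/G FRET substrate added for 1 h at room temperature; beta-lactamase reporter read by fluorescence intensity.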

[18] = qHTS assay to identify small molecule antagonists of the estrogen receptor alpha (ER-alpha) signaling pathway using the BG1 cell line (AID 743080; calls by dose curve;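 also: BG1 cells stimulated with 17beta-estradiol alongside compound; series mostly up to about 70 µM; nearly all actives have a fitted effect of over 25% in size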)
Summary of the method: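 After 5 days in phenol-red-free 10% charcoal-stripped FBS medium, BG1-Luc-4E2 cells were seeded, left 24 h at 37 C, co-treated with compounds and 17beta-estradiol for 21.5 h, then assayed for viability and luciferase.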

[19] = qHTS assay for small molecule agonists of the antioxidant response element (ARE) signaling pathway (AID 743202; active = well fitted activation curve with a large enough effect in the signal ratio in the repeat runs, not every such curve was filed as active; the % refers to the signal ratio)
Summary of the method: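 HepG2 ARE-bla cells; 16 h treatment at 37 C; FRET-based beta-lactamase fluorescence read after 2 h substrate incubation at room temperature.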

Measured: Potency

Sequence of Aromatase (Homo sapiens) (P11511 whole entry, looked up): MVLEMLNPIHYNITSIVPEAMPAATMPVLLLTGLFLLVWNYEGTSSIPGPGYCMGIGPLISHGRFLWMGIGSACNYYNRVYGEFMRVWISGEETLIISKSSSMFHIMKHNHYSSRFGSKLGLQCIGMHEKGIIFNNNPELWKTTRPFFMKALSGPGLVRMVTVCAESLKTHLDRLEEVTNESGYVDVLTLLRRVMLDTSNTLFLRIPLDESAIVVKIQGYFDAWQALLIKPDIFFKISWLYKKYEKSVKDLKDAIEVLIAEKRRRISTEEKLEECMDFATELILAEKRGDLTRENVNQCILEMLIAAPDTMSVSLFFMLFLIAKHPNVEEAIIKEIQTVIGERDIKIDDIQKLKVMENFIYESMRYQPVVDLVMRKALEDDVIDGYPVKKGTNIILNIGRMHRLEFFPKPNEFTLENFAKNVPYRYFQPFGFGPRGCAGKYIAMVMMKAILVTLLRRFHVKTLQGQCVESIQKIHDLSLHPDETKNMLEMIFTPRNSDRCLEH
Sequence of Aryl hydrocarbon receptor (Homo sapiens) (P35869 whole entry, looked up): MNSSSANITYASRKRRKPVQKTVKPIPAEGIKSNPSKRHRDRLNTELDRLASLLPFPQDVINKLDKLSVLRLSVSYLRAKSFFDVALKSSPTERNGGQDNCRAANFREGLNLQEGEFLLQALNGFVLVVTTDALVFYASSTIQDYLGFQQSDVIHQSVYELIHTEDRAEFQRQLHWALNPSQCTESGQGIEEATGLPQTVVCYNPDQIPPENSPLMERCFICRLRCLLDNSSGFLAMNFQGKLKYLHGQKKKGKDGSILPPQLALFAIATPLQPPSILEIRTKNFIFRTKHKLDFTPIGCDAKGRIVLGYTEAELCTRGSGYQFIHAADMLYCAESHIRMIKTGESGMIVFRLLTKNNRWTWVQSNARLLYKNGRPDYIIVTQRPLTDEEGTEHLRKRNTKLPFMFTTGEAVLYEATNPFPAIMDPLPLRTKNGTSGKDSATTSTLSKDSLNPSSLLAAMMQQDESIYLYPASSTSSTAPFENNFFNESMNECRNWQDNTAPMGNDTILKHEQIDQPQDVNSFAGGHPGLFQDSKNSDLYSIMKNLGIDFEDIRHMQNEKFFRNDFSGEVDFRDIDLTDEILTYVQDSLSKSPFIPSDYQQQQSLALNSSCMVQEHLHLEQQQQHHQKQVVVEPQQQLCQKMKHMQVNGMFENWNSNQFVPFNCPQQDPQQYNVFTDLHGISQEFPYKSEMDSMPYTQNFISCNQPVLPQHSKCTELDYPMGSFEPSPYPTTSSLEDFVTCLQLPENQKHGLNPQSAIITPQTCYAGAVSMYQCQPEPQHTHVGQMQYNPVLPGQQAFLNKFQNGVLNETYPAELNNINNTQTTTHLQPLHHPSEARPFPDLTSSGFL
Sequence of Peroxisome proliferator-activated receptor gamma (Homo sapiens) (P37231 whole entry, looked up): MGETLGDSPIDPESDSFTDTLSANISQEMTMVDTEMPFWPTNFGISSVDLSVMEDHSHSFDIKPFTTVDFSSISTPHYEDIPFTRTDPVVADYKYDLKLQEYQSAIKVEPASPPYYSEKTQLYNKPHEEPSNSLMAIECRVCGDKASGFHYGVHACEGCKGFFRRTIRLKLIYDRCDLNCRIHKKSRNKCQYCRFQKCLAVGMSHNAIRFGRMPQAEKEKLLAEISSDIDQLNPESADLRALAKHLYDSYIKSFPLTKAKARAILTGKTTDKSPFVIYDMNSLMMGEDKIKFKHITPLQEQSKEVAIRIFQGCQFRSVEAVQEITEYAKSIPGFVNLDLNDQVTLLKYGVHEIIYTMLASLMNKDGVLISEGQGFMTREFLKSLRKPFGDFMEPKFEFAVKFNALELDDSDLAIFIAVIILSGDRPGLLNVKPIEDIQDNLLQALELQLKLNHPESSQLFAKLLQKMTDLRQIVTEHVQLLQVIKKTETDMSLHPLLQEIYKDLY
Sequence of Estrogen receptor (Homo sapiens) (P03372 whole entry, looked up): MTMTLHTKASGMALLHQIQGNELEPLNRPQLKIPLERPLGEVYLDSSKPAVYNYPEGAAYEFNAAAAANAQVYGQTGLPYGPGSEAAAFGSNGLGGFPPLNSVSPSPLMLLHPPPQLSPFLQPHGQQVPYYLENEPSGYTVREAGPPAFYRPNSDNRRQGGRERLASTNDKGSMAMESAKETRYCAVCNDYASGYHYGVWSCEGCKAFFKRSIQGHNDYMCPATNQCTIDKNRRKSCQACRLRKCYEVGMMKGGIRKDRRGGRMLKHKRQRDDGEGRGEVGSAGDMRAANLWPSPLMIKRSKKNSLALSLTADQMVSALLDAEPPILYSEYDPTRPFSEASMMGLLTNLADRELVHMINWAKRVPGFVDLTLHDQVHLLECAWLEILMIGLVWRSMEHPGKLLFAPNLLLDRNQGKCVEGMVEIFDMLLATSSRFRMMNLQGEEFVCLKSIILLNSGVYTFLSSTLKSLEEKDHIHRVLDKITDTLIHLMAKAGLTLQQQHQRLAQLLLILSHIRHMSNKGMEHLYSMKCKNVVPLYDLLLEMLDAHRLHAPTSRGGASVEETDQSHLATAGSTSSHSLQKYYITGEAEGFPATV

NS(=O)(=O)c1cc2c(cc1Cl)NC(CSCc1ccccc1)=NS2(=O)=O
inactive: [1] | [2] | [3] | [4] | [5] | [6] | [7] | [8] | Aromatase (Homo sapiens) | [9] | [10] | [11] | [12] | [13] | [14] | [15] | [16]

O=S(=O)(c1cccc2cnccc12)N1CCCNCC1
inactive: [1] | [2] | [3] | [4] | [5] | [6] | [8] | [9] | [11] | [17] | [13] | [14] | [15] | [16]
active: Aromatase (Homo sapiens) 13.3 µM

Cc1ccc(Nc2ccc(O)c3c2C(=O)c2ccccc2C3=O)cc1
inactive: [1] | [2] | [3] | [4] | [5] | [6] | [7] | [18] | [8] | Aromatase (Homo sapiens) | [9] | [11] | [12] | [17] | [13] | [14] | [15] | [16]

CC1=CCC2C(C1)C2(C)C (stereo unspecified)
inactive: [1] | [2] | [3] | [4] | [5] | [6] | [7] | [8] | Aromatase (Homo sapiens) | [9] | [10] | [11] | [12] | [13] | [14] | [15]

CC(C)(C)C(=O)/C=C/c1ccc(Cl)cc1
inactive: [1] | [2] | [3] | [4] | [5] | [6] | [7] | [8] | Aromatase (Homo sapiens) | [10] | [11] | [12] | [13] | [14] | [15]

CC(C)c1cccc(C(C)C)c1N
inactive: [1] | [2] | [3] | [4] | [5] | [6] | [7] | [8] | Aromatase (Homo sapiens) | [9] | [10] | [11] | [12] | [17] | [13] | [19] | [14] | [15] | [16]

C[C@H](O)C(=O)Nc1c(I)c(C(=O)NC(CO)CO)c(I)c(C(=O)NC(CO)CO)c1I
inactive: [1] | [2] | [3] | [4] | [5] | [6] | [7] | [8] | Aromatase (Homo sapiens) | [9] | [10] | [11] | [12] | [17] | [13] | [14] | [15] | [16]

CC(=O)CCc1ccc(O)cc1
inactive: [1] | [2] | [3] | [4] | [5] | [6] | [7] | [8] | Aromatase (Homo sapiens) | [9] | [12] | [17] | [13] | [19] | [14] | [15] | [16]

Cc1cc(C)cc(OCC2CNC(=O)O2)c1 (stereo unspecified)
inactive: [1] | [2] | [3] | [4] | [5] | [6] | [7] | [8] | Aromatase (Homo sapiens) | [9] | [10] | [11] | [12] | [17] | [13] | [19] | [14] | [15] | [16]

C=CCOCC(O)CS(=O)(=O)O (stereo unspecified)
inactive: [1] | [2] | [3] | [4] | [5] | [6] | [7] | [18] | [8] | Aromatase (Homo sapiens) | [9] | [11] | [12] | [13] | [19] | [14] | [15] | [16]

CC(C)CCOC(=O)CC(C)C
inactive: [1] | [2] | [3] | [4] | [5] | [6] | [7] | [8] | Aromatase (Homo sapiens) | [9] | [10] | [11] | [12] | [17] | [13] | [19] | [14] | [15] | [16]

CCO[Si](C)(OCC)OCC
inactive: [1] | [3] | [4] | [5] | [6] | [7] | [18] | [8] | Aromatase (Homo sapiens) | [9] | [10] | [11] | [13] | [14] | [15] | [16]

CCN1CCCC1CNC(=O)c1cc(S(N)(=O)=O)ccc1OC (stereo unspecified)
inactive: [1] | [2] | [3] | [5] | [8] | Aromatase (Homo sapiens) | [9] | [12] | [17] | [13] | [19] | [14] | [15] | [16]
